Measurements from PubChem BioAssay.

target: Calmodulin-1 (Homo sapiens) (UniProt P0DP23); assay: CALM1 binders on microarrays, EGTA buffer, profiling panel, biochemical, small-molecule microarray, Cy5-labelled CALM1 (AID 1111); details: Cy5-CALM1 binding fluorescence, higher = more signal;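 note: labelled calmodulin applied in Tris saline Tween buffer holding calcium plus EGTA and DTT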

Compound	composite z-score
O=C1O[C@@H](c2ccccc2)[C@@H](c2ccccc2)N2[C@@H](c3ccc(O)cc3)[C@]3(C(=O)Nc4ccc(C#CC5=CCCCC5)cc43)[C@@H](C(=O)NC[C@H](O)c3ccccc3)[C@H]12	1.11
NC(=O)NCC#Cc1ccc2c(c1)[C@]1(C(=O)N2)[C@H](C(=O)NC[C@H](O)c2ccccc2)[C@H]2C(=O)O[C@H](c3ccccc3)[C@H](c3ccccc3)N2[C@@H]1c1ccc(OCCO)cc1	0.616
CC(C)N1CC=CC23O[C@@H]4C=CCOC(=O)[C@@H]4[C@H]2C(=O)N(CCCO)[C@@H]3C1=O (some centres undefined)	-0.373
N#Cc1ccc(C(O)C2C=CC3C(=O)N(c4ccccc4)C(=O)C3N2Nc2ccccc2)cc1 (centres undefined)	1.03
CCCCN1CC=CC23O[C@@H]4/C=C\CCC(C)OC(=O)C4[C@H]2C(=O)N(C(CO)C(C)C)[C@@H]3C1=O (some centres undefined)	-0.708
C=CCN1Cc2ccccc2[C@H]2OC(c3ccc(OCCCO)cc3)=N[C@@]2(CC=C)C1=O	3.19
CC(CO)N1C(=O)[C@@H]2[C@H]3C(=O)OCC=C[C@H]3OC23C=CCN(CCN2CCOCC2)C(=O)[C@@H]13 (some centres undefined)	-0.998
CCCCCCc1nc(-c2cc(C)c(OC)c(C)c2)c(C)c2c1[Si](C(C)C)(C(C)C)OC2	-0.357
C=C(COC)/C(=C/C[C@H](OC(=O)c1ccncc1)c1ccccc1OCCO)c1cnc2ccccc2c1	-0.158
CO[C@H]1O[C@H](CO)[C@@H](OC(=O)Nc2ccc3c(c2)OCO3)[C@H](OC(=O)c2cc3ccccc3[nH]2)[C@H]1OC(=O)c1cc2ccccc2[nH]1	-0.418
O=C1N(Cc2ccccc2)c2ccccc2[C@@H]2OC(c3ccc(OCCCO)cc3)=N[C@]12Cc1ccccc1	1.05
CCOC(=O)c1ccc(NC(=O)O[C@H]2[C@H](OC(=O)Nc3ccc4c(c3)OCO4)[C@@H](OC(=O)Nc3ccc4c(c3)OCO4)[C@@H](OC)O[C@@H]2CO)cc1	0.517
C=CCC(OC(C)=O)[C@@H]1[C@@H](N(Cc2cccc3ccccc23)C(=O)Cc2ccc(OC)cc2)c2cc(OCCCO)ccc2N1C(=O)c1ccc2ccccc2n1 (some centres undefined)	0.0729
COCCCNC(=O)[C@@]1(Cc2ccccc2CN=[N+]=[N-])N=C(c2ccc(OCCCO)cc2)O[C@H]1c1ccccc1	1.34
COC(=O)[C@@]1(Cc2ccccc2)[C@H]2c3cc(C(=O)N(C)C)n(CCc4ccc(O)c(OC)c4)c3C[C@H]2CN1C(=O)c1ccccc1	0.89
CN1C(=O)C2C=CC(C(O)COCc3ccccc3)N(N(c3ccccc3)c3ccccc3)C2C1=O (centres undefined)	1.41
CC(c1ccccc1)C(O)C1C=CC2C(=O)N(c3ccccc3)C(=O)C2N1Nc1ccc([N+](=O)[O-])cc1 (centres undefined)	0.93
[N-]=[N+]=NCc1ccccc1[C@H]1OC(c2ccc(OCCCO)cc2)=N[C@@]1(CCS(=O)(=O)c1ccccc1)C(=O)N1CCCCC1	2.25
[N-]=[N+]=Nc1ccccc1C[C@]1(C(N)=O)N=C(c2ccc(OCCCO)cc2)O[C@H]1c1ccccc1N=[N+]=[N-]	1.55
COc1cc(CO)cc(I)c1O[C@H]1C=C(C(=O)NCCO)C[C@@H](NCc2ccc(F)cc2)[C@@H]1O	0.433
CCCC[C@@H]1C[C@H]1[C@@H](NC(=O)c1cccs1)c1ccc(C(F)(F)F)cc1	-0.501
COCCOC(=O)N1C(=O)[C@@]2(c3cc(C#CC4=CCCCC4)ccc31)[C@H](C(N)=O)[C@H]1C(=O)O[C@H](c3ccccc3)[C@H](c3ccccc3)N1[C@@H]2c1ccccc1OCCO	0.994
O=C1OCCC=C[C@H]2OC34C=CCN(Cn5nnc6ccccc65)C(=O)[C@H]3N(CCCCCCO)C(=O)[C@@H]4C12 (some centres undefined)	-0.204
Cc1ccc(S[C@]2(C(=O)O)CC(=O)N(Cc3cc(C(F)(F)F)cc(C(F)(F)F)c3)[C@@H]2c2ccc(CO)cc2)cc1	-0.743
